PubChem BioAssay (EPA / NIEHS)
Activity calls are given as the source filed them. The calls were made as follows: active = hit-call score of the fitted dose curve at least 0.9, where 1 is the maximum; inactive = score below 0.9.

Legend:
[1] = read-out: Cytochrome P450 (CYP1A1), CYP1A1 (gene 1543); experiment: LTEA_HepaRG_CYP1A1: Life Technologies and Expression Analysis (LTEA) Assay for Cytochrome P450 (CYP1A1) using HepaRG (AID 2283454); details: mRNA level, 48 h; actives raise or lower the signal
Summary of the method: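 CYP1A1 transcript levels measured by Fluidigm qRT-PCR against three housekeeping genes, 48 h after chemical dosing of human HepaRG cells (highest concentration 100 uM, half-log steps, 0.5% DMSO vehicle). Gain or loss of signal fitted relative to DMSO.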

[2] = read-out: CFLAR gene, CFLAR (gene 8837); experiment: LTEA_HepaRG_CFLAR: Life Technologies and Expression Analysis (LTEA) Assay for CFLAR gene using HepaRG (AID 2283455); details: mRNA level, 48 h; actives raise or lower the signal
Summary of the method: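 Transcript level by qRT-PCR (normalized to ACTB, GAPDH and POLR2A) after 48 h chemical exposure of HepaRG cells, top concentration 100 uM with half-log steps, 0.5% DMSO vehicle, duplicates; fitted bidirectionally against DMSO baseline.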

[3] = read-out: Forkhead box O1 (FOXO1), FOXO1 (gene 2308); experiment: LTEA_HepaRG_FOXO1: Life Technologies and Expression Analysis (LTEA) Assay for Forkhead box O1 (FOXO1) using HepaRG (AID 2283456); details: mRNA level, 48 h; actives raise or lower the signal
Summary of the method: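 FOXO1 transcript quantified by qRT-PCR after 48 h chemical exposure (top 100 uM, half-log steps, 0.5% DMSO) of HepaRG cells, housekeeping-normalized (ACTB/GAPDH/POLR2A). Changes fitted in both directions relative to vehicle.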

[4] = CEETOX_H295R_TESTO: CeeTox H295R High-throughput Steroidogenesis Assay for Testosterone (TESTO) (AID 2283457); details: actives raise or lower the signal
Summary of the method: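 Testosterone secreted into the medium over 48 h by H295R cells (maximum passage 10) was quantified by LC-MS/MS after MTBE extraction. Fitted in both directions against DMSO, with concentrations diluted until MTT viability was ≥70%.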

[5] = read-out: growth arrest and DNA damage 45 (GADD45A), GADD45A (gene 1647); experiment: LTEA_HepaRG_GADD45A: Life Technologies and Expression Analysis (LTEA) Assay for growth arrest and DNA damage 45 (GADD45A) using HepaRG (AID 2283458); details: mRNA level, 48 h; actives raise or lower the signal
Summary of the method: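 Transcript induction or loss, quantified by TaqMan qRT-PCR against three housekeeping genes, is the read-out. HepaRG cells received chemicals for 48 h across eight half-log concentrations from 100 uM in 0.5% DMSO; gain and loss fitted relative to DMSO.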

[6] = read-out: Forkhead box O3 (FOXO3), FOXO3 (gene 2309); experiment: LTEA_HepaRG_FOXO3: Life Technologies and Expression Analysis (LTEA) Assay for Forkhead box O3 (FOXO3) using HepaRG (AID 2283459); details: mRNA level, 48 h; actives raise or lower the signal
Summary of the method: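 FOXO3 transcript measured by qRT-PCR (normalized to ACTB, GAPDH, POLR2A) after 48 h exposure of HepaRG cells in serum-free induction medium. Duplicates, eight half-log concentrations up to 100 uM, 0.5% DMSO; gain or loss fitted against DMSO.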

[7] = read-out: ABC Transporter (ABCB1), ABCB1 (gene 5243); experiment: LTEA_HepaRG_ABCB1: Life Technologies and Expression Analysis (LTEA) Assay for ABC Transporter (ABCB1) using HepaRG (AID 2283460); details: mRNA level, 48 h; actives raise or lower the signal
Summary of the method: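 ABCB1 transcript level measured by TaqMan qRT-PCR against three housekeeping genes after 48 h chemical exposure of differentiated HepaRG cells. Top concentration 100 uM, half-log steps, eight points, 0.5% DMSO vehicle; bidirectional fit relative to DMSO.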

[8] = read-out: growth arrest and DNA damage 45 (GADD45B), GADD45B (gene 4616); experiment: LTEA_HepaRG_GADD45B: Life Technologies and Expression Analysis (LTEA) Assay for growth arrest and DNA damage 45 (GADD45B) using HepaRG (AID 2283461); details: mRNA level, 48 h; actives raise or lower the signal
Summary of the method: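 Transcript level quantified by Fluidigm TaqMan qRT-PCR with three housekeeping genes for normalization, analyzed for up- or down-regulation against 0.5% DMSO. HepaRG cultures dosed 48 h at eight half-log concentrations up to 100 uM, duplicates.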

[9] = read-out: ABC Transporter (ABCC3), ABCC3 (gene 8714); experiment: LTEA_HepaRG_ABCC3: Life Technologies and Expression Analysis (LTEA) Assay for ABC Transporter (ABCC3) using HepaRG (AID 2283462); details: mRNA level, 48 h; actives raise or lower the signal
Summary of the method: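 Transcript level by TaqMan qRT-PCR, normalised to three housekeeping genes, fitted in both directions relative to vehicle. Chemicals tested in duplicate at eight half-log concentrations up to 100 uM for 48 h on HepaRG cells (0.5% DMSO).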

[10] = read-out: ABC Transporter (ABCB11), ABCB11 (gene 8647); experiment: LTEA_HepaRG_ABCB11: Life Technologies and Expression Analysis (LTEA) Assay for ABC Transporter (ABCB11) using HepaRG (AID 2283463); details: mRNA level, 48 h; actives raise or lower the signal
Summary of the method: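 ABCB11 transcript levels quantified by TaqMan qRT-PCR against three housekeeping genes after 48 h chemical exposure of HepaRG cultures. Concentrations up to 100 uM in half-log steps, 0.5% DMSO vehicle; both induction and suppression scored.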

[11] = read-out: ABC Transporter (ABCC2), ABCC2 (gene 1244); experiment: LTEA_HepaRG_ABCC2: Life Technologies and Expression Analysis (LTEA) Assay for ABC Transporter (ABCC2) using HepaRG (AID 2283464); details: mRNA level, 48 h; actives raise or lower the signal
Summary of the method: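 Endpoint is ABCC2 transcript level from qRT-PCR, normalized to three housekeeping genes and fitted bidirectionally relative to DMSO. Human HepaRG cells received test chemical for 48 h at up to 100 uM (8 points, half-log steps, 0.5% DMSO), duplicate wells.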

[12] = read-out: Broad substrate specificity ATP-binding cassette transporter ABCG2 (Homo sapiens) (UniProt Q9UNQ0); experiment: LTEA_HepaRG_ABCG2: Life Technologies and Expression Analysis (LTEA) Assay for ABC Transporter (ABCG2) using HepaRG (AID 2283465); details: mRNA level, 48 h; actives raise or lower the signal
Summary of the method: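 ABCG2 transcript was quantified by TaqMan qRT-PCR against three housekeeping genes in HepaRG cells. Cells were treated in duplicate for 48 h across an 8-point half-log series up to 100 uM, with 0.5% DMSO vehicle. Gain or loss versus DMSO was fit.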

[13] = read-out: ATP-citrate lyase (ACLY), ACLY (gene 47); experiment: LTEA_HepaRG_ACLY: Life Technologies and Expression Analysis (LTEA) Assay for ATP-citrate lyase (ACLY) using HepaRG (AID 2283466); details: mRNA level, 48 h; actives raise or lower the signal
Summary of the method: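 ACLY mRNA quantified by qRT-PCR on Fluidigm arrays against three housekeeping genes, after 48 h chemical treatment of HepaRG cells (top concentration 100 uM, half-log steps, 0.5% DMSO vehicle). Up- or down-regulation fitted relative to DMSO.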

[14] = read-out: Peroxisomal acyl-coenzyme A oxidase 1 (ACOX1) gene, ACOX1 (gene 51); experiment: LTEA_HepaRG_ACOX1: Life Technologies and Expression Analysis (LTEA) Assay for Peroxisomal acyl-coenzyme A oxidase 1 (ACOX1) gene using HepaRG (AID 2283467); details: mRNA level, 48 h; actives raise or lower the signal
Summary of the method: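 ACOX1 transcript levels were quantified by TaqMan qRT-PCR against three housekeeping genes after 48 h chemical exposure of differentiated human HepaRG cells. Exposure used eight half-log steps topping at 100 uM, 0.5% DMSO vehicle, in duplicate. Bidirectional curve fits were made relative to DMSO.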

[15] = read-out: Bcl-2 (BAD) gene, BAD (gene 572); experiment: LTEA_HepaRG_BAD: Life Technologies and Expression Analysis (LTEA) Assay for Bcl-2 (BAD) gene using HepaRG (AID 2283469); details: mRNA level, 48 h; actives raise or lower the signal
Summary of the method: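 Read-out: qRT-PCR of BAD mRNA, normalized to three housekeeping genes. Human HepaRG cultures got 48 h chemical exposure in 0.5% DMSO, duplicate eight-point half-log series topping at 100 uM. Gain or loss of signal fitted versus DMSO vehicle.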

[16] = read-out: Bcl-2 (BAX) gene, BAX (gene 581); experiment: LTEA_HepaRG_BAX: Life Technologies and Expression Analysis (LTEA) Assay for Bcl-2 (BAX) gene using HepaRG (AID 2283470); details: mRNA level, 48 h; actives raise or lower the signal
Summary of the method: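 Cells were thawed, plated for 48 h, moved to serum-free induction medium and dosed for 48 h (highest concentration 100 uM, half-log steps, 0.5% DMSO). Total RNA was then analysed for BAX expression by qRT-PCR.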

[17] = read-out: adenosine kinase (ADK) gene, ADK (gene 132); experiment: LTEA_HepaRG_ADK: Life Technologies and Expression Analysis (LTEA) Assay for adenosine kinase (ADK) gene using HepaRG (AID 2283471); details: mRNA level, 48 h; actives raise or lower the signal
Summary of the method: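 HepaRG (human liver), 48 h chemical exposure, 8-pt half-log series, top 100 uM, 0.5% DMSO vehicle. Readout: ADK mRNA by qRT-PCR vs housekeeping genes; bidirectional curve fit relative to DMSO baseline.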

[18] = read-out: Alpha-fetoprotein (AFP) gene, AFP (gene 174); experiment: LTEA_HepaRG_AFP: Life Technologies and Expression Analysis (LTEA) Assay for Alpha-fetoprotein (AFP) gene using HepaRG (AID 2283472); details: mRNA level, 48 h; actives raise or lower the signal
Summary of the method: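 Chemicals were tested on differentiated HepaRG cells for 48 hours at eight concentrations up to 100 uM, with 0.5% DMSO as vehicle. AFP expression was then quantified by qRT-PCR and analyzed for gain or loss relative to DMSO.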

[19] = read-out: BCL2L11 (gene 10018); experiment: LTEA_HepaRG_BCL2L11: Life Technologies and Expression Analysis (LTEA) Assay for Bcl-2 (BCL2L11) gene using HepaRG (AID 2283473); details: mRNA level, 48 h; actives raise or lower the signal
Summary of the method: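 BCL2L11 transcript levels are measured by Fluidigm qRT-PCR, normalized to three housekeeping genes. HepaRG cultures were plated 48 h, then treated 48 h with test chemical (top 100 uM, half-log, 0.5% DMSO vehicle); curves were fitted bidirectionally against DMSO.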

[20] = read-out: Alkaline Phosphatase, Placental (ALPP) gene, ALPP (gene 250); experiment: LTEA_HepaRG_ALPP: Life Technologies and Expression Analysis (LTEA) Assay for Alkaline Phosphatase, Placental (ALPP) gene using HepaRG (AID 2283468); details: mRNA level, 48 h; actives raise or lower the signal;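 as to AC50: differentiated human HepaRG liver cells in serum-free induction medium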
Summary of the method: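 ALPP transcript level, measured by qRT-PCR and normalized to three housekeeping genes (ACTB, GAPDH, POLR2A), after 48 h dosing of differentiated HepaRG in serum-free induction medium. Top concentration 100 uM with half-log dilutions (8 points, 0.5% DMSO, duplicates); bidirectional fitting relative to DMSO.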

Measured: AC50

Chain of Broad substrate specificity ATP-binding cassette transporter ABCG2 (Homo sapiens) (Q9UNQ0 whole entry, looked up): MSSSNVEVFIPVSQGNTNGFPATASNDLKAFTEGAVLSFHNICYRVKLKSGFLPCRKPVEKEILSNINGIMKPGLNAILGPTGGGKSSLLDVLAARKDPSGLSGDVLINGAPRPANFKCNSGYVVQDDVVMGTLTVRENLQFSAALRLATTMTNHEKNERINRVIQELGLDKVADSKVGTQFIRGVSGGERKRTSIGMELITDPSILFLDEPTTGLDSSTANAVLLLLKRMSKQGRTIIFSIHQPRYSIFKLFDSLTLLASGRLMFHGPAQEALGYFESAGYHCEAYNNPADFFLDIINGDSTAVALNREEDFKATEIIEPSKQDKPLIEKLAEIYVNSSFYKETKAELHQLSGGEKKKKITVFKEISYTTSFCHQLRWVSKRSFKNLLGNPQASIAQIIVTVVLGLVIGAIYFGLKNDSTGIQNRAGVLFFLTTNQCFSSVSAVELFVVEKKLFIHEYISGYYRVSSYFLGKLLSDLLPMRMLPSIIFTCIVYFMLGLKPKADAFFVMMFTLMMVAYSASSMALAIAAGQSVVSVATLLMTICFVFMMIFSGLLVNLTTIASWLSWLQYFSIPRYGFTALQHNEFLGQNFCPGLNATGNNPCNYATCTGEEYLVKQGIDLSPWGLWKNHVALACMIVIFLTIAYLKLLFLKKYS

CNC(=O)Oc1cccc2c1OC(C)(C)C2
active: [1] 50 µM | [5] 0.0409 µM | [8] 50 µM | [10] 28.4 µM | [18] 9.92 µM
not listed: [20]
inactive: all other assays above

Cc1ccc(N)cc1
not listed: [4] | [16]
inactive: all other assays above

O=C(N[C@H](c1ccccc1)[C@@H]1CN2CCC1CC2)c1c(Cl)ccc(C(F)(F)F)c1Cl
inactive: [6] | [10] | [12] | [15]
active: [1] 11 µM | [2] 82.4 µM | [3] 74.5 µM | [5] 46.2 µM | [7] 13.5 µM | [8] 46.2 µM | [9] 36.3 µM | [11] 71.8 µM | [13] 78.7 µM | [14] 70.3 µM | [20] 11.8 µM | [16] 75.3 µM | [17] 58 µM | [18] 22.8 µM | [19] 11.3 µM

N#CC(Br)(Br)C(N)=O
not listed: [4] | [20]
inactive: all other assays above

CC(C)(O)c1cnn2c(-c3ccc(F)c(-c4c(F)cccc4C#N)c3)cnc2n1
active: [1] 11.9 µM | [7] 0.438 µM | [10] 13.1 µM | [11] 0.304 µM | [14] 0.00316 µM | [18] 12.7 µM
inactive: all other assays above

CN(C)[C@@H]1C(=O)C(C(N)=O)=C(O)[C@@]2(O)C(=O)C3=C(O)c4c(O)cccc4[C@@](C)(O)[C@H]3C[C@@H]12
active: [1] 34.7 µM
not listed: [4]
inactive: all other assays above

ClC1=C(Cl)C2(Cl)C3C(Cl)C=CC3C1(Cl)C2(Cl)Cl (stereo unspecified)
active: [1] 18.3 µM | [7] 1.45 µM | [10] 41.6 µM | [11] 11.4 µM | [12] 8.6 µM | [18] 22.7 µM
not listed: [4] | [16]
inactive: all other assays above
